From publication PMC8384837, “Expanding the binding specificity for RNA recognition by a PUF domain”

Tests used:
Assay in all cases: yeast three-hybrid, YBZ-1, SC-Leu-His + 0.5 mM 3-AT, 4 days
Settings in all cases: tags: N-Gal4 AD-HA kept; label: inside an RPR1-promoter hybrid RNA with tandem MS2 sites; ssRNA
[1] = target: PUM1 PUF domain R5-RGS (Homo sapiens, UniProt Q14671 828-1176, C1007R;R1008G;Q1011S)
In short: (§1)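 The interaction score is the logarithmic change in variant frequency from input to selection. It uses log2, with a pseudocount of 1 for absent variants, and frequencies came from PCR-amplified, Illumina-sequenced repeat regions. The libraries were Pumilio-1 PUF domains randomized at the three base-contacting residues per repeat, co-expressed with matching RNA elements in strain YBZ-1 (LexA–MS2 coat fusion, HIS3 reporter). Plating lasted four days on SC-Leu (input) or SC-Leu-His + 0.5 mM 3-AT (selection).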

[2] = target: PUM1 PUF domain R5-KSV (Homo sapiens, UniProt Q14671 828-1176, C1007K;R1008S;Q1011V)
In short: as §1

[3] = target: PUM1 PUF domain R5-KST (Homo sapiens, UniProt Q14671 828-1176, C1007K;R1008S;Q1011T)
In short: as §1

[4] = target: PUM1 PUF domain R5-RPD (Homo sapiens, UniProt Q14671 828-1176, C1007R;R1008P;Q1011D)
In short: as §1

[5] = target: PUM1 PUF domain R5-RNW (Homo sapiens, UniProt Q14671 828-1176, C1007R;R1008N;Q1011W)
In short: as §1

[6] = target: PUM1 PUF domain R3-ATE (Homo sapiens, UniProt Q14671 828-1176, C935A;R936T;Q939E)
In short: as §1

Sequence | binding signal [1] | binding signal [2] | binding signal [3] | binding signal [4] | binding signal [5] | binding signal [6]
GGCUAGAACUAGUGGAUCCCCCGGCGCCCGGCGGCUCGAGCCCGGGUAAGUGUCAAUAGUCUGCAUGCCGCCGGGCGCCAUGCCUGCAGGUCGACUCUAGAAAACAUG | 2.45 log2 enrichment (interaction score) | 3.48 log2 enrichment (interaction score) | 4.03 log2 enrichment (interaction score) | 3.41 log2 enrichment (interaction score) | 0.29 log2 enrichment (interaction score) | –
GGCUAGAACUAGUGGAUCCCCCGGCGCCCGGCGGCUCGAGCCCGGGUAAGUGUAAGUAGUCUGCAUGCCGCCGGGCGCCAUGCCUGCAGGUCGACUCUAGAAAACAUG | – | – | – | – | – | 3.33 log2 enrichment (interaction score)
GGCUAGAACUAGUGGAUCCCCCGGCGCCCGGCGGCUCGAGCCCGGGUAAGUGUUAAUAGUCUGCAUGCCGCCGGGCGCCAUGCCUGCAGGUCGACUCUAGAAAACAUG | 2.13 log2 enrichment (interaction score) | 2.74 log2 enrichment (interaction score) | 2.74 log2 enrichment (interaction score) | 2.4 log2 enrichment (interaction score) | 2.82 log2 enrichment (interaction score) | –
